# Active and inactive are the calls of the source. Unless noted, the rule behind the calls is not given here.
# Tests used:
# [1] = HepG2 liver cancer cell viability effects, profiling panel, resazurin fluorescence, 24 h, PK04 Diversity Set (AID 1172); details: higher = more signal
# [2] = basal S. cerevisiae growth modulation, no modifier, primary screen, OD600, strain BY4716, 24 h, basal condition (AID 1173); details: OD600, 24 h, higher = more signal, called active from +8 up or from −8 down
# [3] = MM1S myeloma cell viability, profiling panel, resazurin fluorescence, basal, 24 h, PK04 Diversity Set (AID 1174); details: higher = more signal, called active from +8 up or from −8 down;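 note: MM1S multiple myeloma cell line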
# [4] = molecular target: Dihydroorotate dehydrogenase (quinone), mitochondrial (Plasmodium falciparum (isolate 3D7)) (UniProt Q08210); test: PfDHODH enzyme inhibitors, primary screen, biochemical, C-terminal His tag, absorbance 600 nm (AID 1175); details: DCIP absorbance 600 nm, higher = more signal, called active from +8 up or from −8 down;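 note: recombinant parasite enzyme with a five histidine tag at its C terminus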
# [5] = P. aeruginosa biofilm formation inhibitors, primary screen, strain PAO1, LB-PBS medium, absorbance 600 nm (AID 1176); details: P. aeruginosa PAO1 growth/biofilm, A600, 12 h; higher = more signal
# [6] = S. cerevisiae RM11-1a growth modifiers, primary screen, strain RM11-1a, OD600, basal, 24 h (AID 1177); details: OD600, 24 h, higher = more signal, called active from +8 up or from −8 down;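 note: cultures grown under basal conditions with no added stressor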
# [7] = E. coli acrAB mutant growth effects, primary screen, E. coli filamentation inducers, strain DRC39, OD650, 24 h (AID 1178); details: higher = more signal, called active from +8 up or from −8 down;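 note: growth measured as culture turbidity by optical density at 650 nm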
# [8] = E. coli acrAB mutant growth effects, primary screen, E. coli filamentation inducers, strain DRC39, OD650, 48 h (AID 1179);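 note: screen aims at cell division blockers that make cells filament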; details: E. coli DRC39 delta-acrAB growth, higher = more signal, called active from +8 up or from −8 down
# [9] = RPMI8226 myeloma cell viability, profiling panel, resazurin fluorescence, basal, 24 h, PK04 Diversity Set (AID 1180); details: higher = more signal;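 note: RPMI8826 multiple myeloma cell line at 5000 cells per well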
# [10] = molecular target: E3 ubiquitin-protein ligase XIAP (Homo sapiens) (UniProt P98170); test: XIAP binders, primary screen, biophysical, small-molecule microarray, fluorescence 635 nm (AID 1181); details: small-molecule microarray binding, higher = more signal;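 note: score merges 667 nm emission and signal to noise over triplicate slides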
# [11] = test system: XIP peptide (Xip251-270) binding; test: small-molecule binders of XIP peptide, primary screen, biochemical, small-molecule microarray, fluorescence 635/667 nm, 0.1 µg/mL protein (AID 1182); details: fluorescent protein binding, 635 nm, higher = more signal, called active from +8 up or from −8 down
# [12] = test system: XIP peptide (Xip251-270); test: small-molecule binders of XIP peptide, primary screen, biochemical, small-molecule microarray, fluorescence 635/667 nm, 0.5 µg/mL protein (AID 1183); details: small-molecule microarray binding, fluorescence 635 nm; higher = more signal
# [13] = Plasmodium falciparum growth inhibition, primary screen, strain 3D7, DAPI fluorescence, 100 nL (AID 1184);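 note: parasites grown inside human red blood cells in medium with human serum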; details: P. falciparum 3D7 growth, 3 d, higher = more signal
# [14] = molecular target: Homeobox protein Hox-A13 (Mus musculus) (UniProt Q62424); test: inhibitors of HoxA13-DNA binding, primary screen, biochemical, fluorescence polarization, labeled oligonucleotide (AID 1185); details: 15 min, higher = more signal, called active from +8 up or from −8 down
# [15] = inhibitors of hydroxyurea-induced Chk1 phosphorylation, primary screen, imaging, HeLa, phospho-Chk1 antibody, percent positive cells (AID 1186); details: hydroxyurea-induced phospho-Chk1 immunofluorescence imaging, higher = more signal
# [16] = inhibitors of hydroxyurea-induced Chk1 phosphorylation, primary screen, imaging, HeLa, phospho-Chk1 nuclear intensity (AID 1187); details: hydroxyurea-induced phospho-Chk1 immunofluorescence imaging, higher = more signal
# Sequence of Homeobox protein Hox-A13 (Mus musculus) (Q62424 whole entry, looked up): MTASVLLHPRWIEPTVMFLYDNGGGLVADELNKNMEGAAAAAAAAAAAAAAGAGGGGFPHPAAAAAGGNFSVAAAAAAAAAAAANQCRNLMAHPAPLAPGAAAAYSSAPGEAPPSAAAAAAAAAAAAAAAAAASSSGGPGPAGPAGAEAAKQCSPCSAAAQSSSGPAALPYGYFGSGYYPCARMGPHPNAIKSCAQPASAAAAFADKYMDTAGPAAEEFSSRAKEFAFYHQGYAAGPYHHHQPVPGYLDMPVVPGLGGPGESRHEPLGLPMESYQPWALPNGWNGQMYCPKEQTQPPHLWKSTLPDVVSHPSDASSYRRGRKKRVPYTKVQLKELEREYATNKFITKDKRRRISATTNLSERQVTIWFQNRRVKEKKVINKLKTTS
# Sequence of Dihydroorotate dehydrogenase (quinone), mitochondrial (Plasmodium falciparum (isolate 3D7)) (Q08210 whole entry, looked up): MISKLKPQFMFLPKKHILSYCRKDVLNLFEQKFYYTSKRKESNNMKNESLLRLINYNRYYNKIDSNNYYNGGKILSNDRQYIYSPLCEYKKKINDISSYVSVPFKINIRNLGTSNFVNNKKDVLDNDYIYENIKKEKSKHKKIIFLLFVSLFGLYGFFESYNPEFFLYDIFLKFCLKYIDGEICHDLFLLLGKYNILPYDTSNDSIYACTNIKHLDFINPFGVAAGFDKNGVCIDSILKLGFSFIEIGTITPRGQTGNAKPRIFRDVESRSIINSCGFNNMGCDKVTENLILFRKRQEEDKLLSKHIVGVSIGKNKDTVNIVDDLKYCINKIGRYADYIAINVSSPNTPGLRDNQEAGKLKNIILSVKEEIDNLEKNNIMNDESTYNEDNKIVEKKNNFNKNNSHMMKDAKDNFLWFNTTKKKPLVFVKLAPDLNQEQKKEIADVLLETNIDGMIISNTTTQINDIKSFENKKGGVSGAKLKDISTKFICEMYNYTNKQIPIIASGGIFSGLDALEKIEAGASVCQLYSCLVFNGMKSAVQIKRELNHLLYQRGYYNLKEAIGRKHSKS
# Sequence of E3 ubiquitin-protein ligase XIAP (Homo sapiens) (P98170 whole entry, looked up): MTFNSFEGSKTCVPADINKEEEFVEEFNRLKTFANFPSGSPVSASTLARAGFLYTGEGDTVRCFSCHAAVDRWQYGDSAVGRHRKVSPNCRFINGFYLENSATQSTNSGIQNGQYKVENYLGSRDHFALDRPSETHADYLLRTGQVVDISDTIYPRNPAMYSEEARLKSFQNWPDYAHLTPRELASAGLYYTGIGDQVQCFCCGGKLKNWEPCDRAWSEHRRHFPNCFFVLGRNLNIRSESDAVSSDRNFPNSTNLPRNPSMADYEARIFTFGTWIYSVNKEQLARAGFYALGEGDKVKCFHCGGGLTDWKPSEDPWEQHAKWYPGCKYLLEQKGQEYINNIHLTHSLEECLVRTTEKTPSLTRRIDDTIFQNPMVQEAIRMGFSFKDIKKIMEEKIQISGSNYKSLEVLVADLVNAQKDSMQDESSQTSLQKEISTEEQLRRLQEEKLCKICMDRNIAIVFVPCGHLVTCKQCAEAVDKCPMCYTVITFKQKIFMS
Structure (SMILES),z-score [1],z-score [2],z-score [3],composite z-score [4],z-score [5],z-score [6],z-score [7],z-score [8],z-score [9],composite z-score [10],composite z-score [11],composite z-score [12],z-score [13],z-score [14],z-score [15],z-score [16]
Cc1ccc(C(C)CC(O)C2C=CC3C(=O)N(c4ccccc4)C(=O)C3N2Nc2ccc(C(C)C)cc2)o1 (stereo not drawn),-1.32,0.123 (inactive),-0.905 (inactive),0.824 (inactive),1.5 (inactive),0.685 (inactive),-0.751 (inactive),-0.682 (inactive),-1.03,-0.0238,0.195 (inactive),0.691,0.0472,-3.2 (inactive),0.527 (inactive),0.482 (inactive)
COc1cc2c(cc1OC)CN(C(=O)[C@@H]1[C@H]3C(=O)O[C@H](c4ccccc4)[C@H](c4ccccc4)N3[C@H](c3ccccc3OCCO)[C@@]13C(=O)Nc1ccc(C#CC4(O)CCCCCC4)cc13)CC2,0.529,0.882 (inactive),-2.17 (inactive),0.44 (inactive),2.03 (inactive),3.23 (inactive),-0.236 (inactive),1.01 (inactive),0.284,-0.11,0.863 (inactive),0.822,-1.67,2.22 (inactive),-0.517 (inactive),-0.522 (inactive)
CC(C)C[C@@H]1NC(=O)[C@H]2C[C@@H](C(=O)NCCCCCC[N+](C)(C)C)[C@@H](c3cccc(OCCO)c3)N2C1=O,1.15,-0.703 (inactive),0.288 (inactive),-1.16 (inactive),-0.819 (inactive),-0.215 (inactive),0.481 (inactive),0.442 (inactive),0.571,-0.188,0.506 (inactive),0.748,-0.411,-5.33 (inactive),-0.481 (inactive),-0.503 (inactive)
COC(=O)[C@@]1(Cc2ccccc2)[C@H]2c3cc(C(=O)N4CCCC4)n(Cc4cc(F)cc5c4OCOC5)c3C[C@H]2CN1C(=O)c1ccccc1,-0.0185,0.978 (inactive),-0.523 (inactive),-0.354 (inactive),0.122 (inactive),-0.0989 (inactive),-0.599 (inactive),-0.37 (inactive),-0.312,0.392,0.766 (inactive),0.828,-1.65,-5.42 (inactive),0.189 (inactive),0.435 (inactive)
COCCOC(=O)N1C(=O)[C@@]2(c3cc(C#Cc4ccc(OC)cc4)ccc31)[C@H](C(=O)NC[C@H](O)c1ccccc1)[C@H]1C(=O)O[C@H](c3ccccc3)[C@H](c3ccccc3)N1[C@@H]2c1ccc(O)cc1,-0.857,-0.11 (inactive),-1.09 (inactive),-0.352 (inactive),1.34 (inactive),0.552 (inactive),-0.365 (inactive),-0.736 (inactive),-1.32,0.261,1.42 (inactive),0.775,-0.754,-1.78 (inactive),-0.045 (inactive),0.126 (inactive)
CCCCC(=C=CC[C@@H](O)c1ccc(OCCO)cc1)C[C@@H](O)COCc1ccccc1,0.931,-5.91 (inactive),-0.301 (inactive),-2.29 (inactive),0.637 (inactive),-3.31 (inactive),1.9 (inactive),1.55 (inactive),-0.342,0.124,0.117 (inactive),0.408,-2.73,-4.47 (inactive),-0.263 (inactive),0.737 (inactive)
[N-]=[N+]=Nc1ccccc1[C@H]1OC(c2ccc(OCCCO)cc2)=N[C@@]1(CCS(=O)(=O)c1ccccc1)C(=O)N1CCCCC1,0.186,-0.0728 (inactive),-1.63 (inactive),-0.792 (inactive),0.715 (inactive),0.836 (inactive),0.21 (inactive),-0.714 (inactive),-1.64,-0.0884,0.154 (inactive),0.755,-2.19,-1.18 (inactive),-0.483 (inactive),-0.458 (inactive)
CCOC(=O)C[C@H]1[C@H](OC(=O)c2ccc(-c3ccccc3)cc2)[C@@H](NC(=O)c2ccc3ccccc3n2)c2cc(OCCCO)ccc2N1C(=O)c1ccccc1,-0.576,1.11 (inactive),-0.421 (inactive),0.421 (inactive),-0.37 (inactive),0.97 (inactive),0.353 (inactive),0.287 (inactive),-0.193,-0.286,-0.0549 (inactive),0.266,-1.1,-2.05 (inactive),0.188 (inactive),0.16 (inactive)
COCCCNC(=O)[C@]1(CCC(=O)OC(C)(C)C)N=C(c2ccc(OCCCO)cc2)O[C@@H]1c1ccccc1,-0.402,0.397 (inactive),-0.121 (inactive),0.152 (inactive),0.413 (inactive),0.0279 (inactive),-0.286 (inactive),-0.0848 (inactive),-0.354,0.081,0.538 (inactive),0.817,0.83,-6.02 (inactive),-0.289 (inactive),-0.288 (inactive)
CC(C)C(=C=CC[C@H](O)c1ccc(OCCO)cc1)C[C@H](O)c1cc(Cl)cc(Cl)c1O,0.918,-5.12 (inactive),-1.31 (inactive),-2.84 (inactive),-0.21 (inactive),-0.2 (inactive),1.14 (inactive),0.476 (inactive),-0.576,0.0338,0.263 (inactive),0.746,-2.74,-1.35 (inactive),-0.289 (inactive),0.18 (inactive)
COc1ccc([Si](C)(C)[C@@H]2[C@@H](CCO)O[C@]3(C(=O)N(Cc4cccc(N5C(=O)c6ccccc6Oc6ccccc65)c4)c4ccccc43)[C@H]2C)cc1,-1.11,1.02 (inactive),-4.32 (inactive),0.786 (inactive),1.64 (inactive),5.08 (inactive),1.89 (inactive),1.48 (inactive),-2.95,-0.177,0.872 (inactive),0.41,-2.47,-1.49 (inactive),-0.665 (inactive),-0.278 (inactive)
CC(CO)N1C(=O)[C@@H]2C3C(=O)OCCC/C=C\[C@H]3OC23C=CCN(Cn2nnc4ccccc42)C(=O)[C@@H]13 (stereo partly drawn),0.256,-0.159 (inactive),0.595 (inactive),-2.72 (inactive),0.205 (inactive),0.549 (inactive),0.935 (inactive),0.829 (inactive),0.605,0.0511,-0.584 (inactive),0.475,0.357,-2.97 (inactive),-0.235 (inactive),0.103 (inactive)
CC(C)CN1C(=O)[C@@]2(c3ccc([N+](=O)[O-])cc3)CC(=O)N(CC34CC5CC(CC(C5)C3)C4)[C@@H]2c2ccc(CO)cc21,-1.64,-0.22 (inactive),0.113 (inactive),-4.84 (inactive),0.146 (inactive),-0.855 (inactive),0.197 (inactive),-0.213 (inactive),0.248,-0.289,0.141 (inactive),-0.0737,-1.14,0.944 (inactive),0.016 (inactive),-0.164 (inactive)
COC(=O)C1(Cc2ccccc2)C=C2C(=C(C(C)C)C(=O)C2C)CN1 (stereo not drawn),-0.88,0.736 (inactive),-2.2 (inactive),-1.72 (inactive),1.35 (inactive),0.905 (inactive),-0.999 (inactive),-0.927 (inactive),-1.59,0.0493,0.0989 (inactive),0.648,-1.07,-9.8 (active),0.366 (inactive),0.602 (inactive)
COc1ccc([Si](C)(C)[C@@H]2[C@@H](CCO)O[C@]3(C(=O)N(Cc4cccc(N5C(=O)c6cccc7cccc5c67)c4)c4ccccc43)[C@H]2C)cc1,-1.83,1.34 (inactive),-2.77 (inactive),0.518 (inactive),1.53 (inactive),5.01 (inactive),1.55 (inactive),0.97 (inactive),-3.49,-0.0351,0.875 (inactive),0.635,-2.52,-1.52 (inactive),-0.758 (inactive),0.0003 (inactive)
C=CCC(OC(C)=O)[C@@H]1[C@@H](N(Cc2cc3ccccc3o2)C(=O)Cc2ccc(F)cc2)c2cc(OCCCO)ccc2N1C(=O)c1ccc2ccccc2n1 (stereo partly drawn),0.182,-0.44 (inactive),0.74 (inactive),-0.235 (inactive),0.243 (inactive),-0.176 (inactive),0.106 (inactive),0.155 (inactive),0.708,-0.217,-0.173 (inactive),-0.442,0.774,-1.55 (inactive),0.702 (inactive),0.636 (inactive)
COC1(C)CN(Cc2ccccc2Br)[C@H](/C=C/c2ccccc2)[C@H](Cc2ccccc2)O1 (stereo partly drawn),1.1,-0.138 (inactive),0.832 (inactive),-0.167 (inactive),0.331 (inactive),0.44 (inactive),0.531 (inactive),0.523 (inactive),1.2,-0.102,-0.181 (inactive),-0.13,0.502,0.471 (inactive),-1.6 (inactive),-2.34 (inactive)
C=C(COC)/C(=C/C[C@@H](OC(=O)c1ccncc1)c1cccc(OCCO)c1)c1cnc2ccccc2c1,-0.464,-17.3 (active),-0.835 (inactive),-6.7 (inactive),1.17 (inactive),-5.29 (inactive),-0.451 (inactive),-0.318 (inactive),-0.526,0.594,0.482 (inactive),0.763,-2.79,-5.6 (inactive),0.594 (inactive),0.376 (inactive)
